Laboratory results reported in PubChem BioAssay (NCATS).
Unmarked numbers belong to inactive results. Results filed as inconclusive are left out. The source made the active and inactive calls. Unless noted, the call rests on the fitted dose curve; in most records, active means well fitted curve in the direction sought with a large enough effect; inconclusive means small, poorly fitted or top-dose-only effect, or another doubt; inactive means no such curve, though single readings can be large; an effect the other way counts as inactive or inconclusive.

molecular target: 3',5'-cyclic-AMP phosphodiesterase 4B (Homo sapiens) (UniProt Q07343); experiment: qHTS Assay for Inhibitors of PDE-IV (AID 607; active means well fitted activation curve with a large enough effect in the main read-out, with a control signal flat, not every such curve was filed as active; further: % of control where 0% means no effect); conditions: HEK293 ACTOne CNG channel cells, membrane potential fluorescence; series mostly up to 22.9 µM; activation (PDE inhibition): at the top concentration
Procedure, shortened: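 Live HEK293 cells with a modified cyclic nucleotide-gated (CNG) channel report intracellular cAMP via membrane-potential dye fluorescence (ex 535/em 590 nm). Endogenous PDE-IV was targeted. Compounds were tested at up to 22.9 uM final; RO 20-1724 100 uM served as control.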

Sequence of 3',5'-cyclic-AMP phosphodiesterase 4B (Homo sapiens) (Q07343 whole entry, looked up): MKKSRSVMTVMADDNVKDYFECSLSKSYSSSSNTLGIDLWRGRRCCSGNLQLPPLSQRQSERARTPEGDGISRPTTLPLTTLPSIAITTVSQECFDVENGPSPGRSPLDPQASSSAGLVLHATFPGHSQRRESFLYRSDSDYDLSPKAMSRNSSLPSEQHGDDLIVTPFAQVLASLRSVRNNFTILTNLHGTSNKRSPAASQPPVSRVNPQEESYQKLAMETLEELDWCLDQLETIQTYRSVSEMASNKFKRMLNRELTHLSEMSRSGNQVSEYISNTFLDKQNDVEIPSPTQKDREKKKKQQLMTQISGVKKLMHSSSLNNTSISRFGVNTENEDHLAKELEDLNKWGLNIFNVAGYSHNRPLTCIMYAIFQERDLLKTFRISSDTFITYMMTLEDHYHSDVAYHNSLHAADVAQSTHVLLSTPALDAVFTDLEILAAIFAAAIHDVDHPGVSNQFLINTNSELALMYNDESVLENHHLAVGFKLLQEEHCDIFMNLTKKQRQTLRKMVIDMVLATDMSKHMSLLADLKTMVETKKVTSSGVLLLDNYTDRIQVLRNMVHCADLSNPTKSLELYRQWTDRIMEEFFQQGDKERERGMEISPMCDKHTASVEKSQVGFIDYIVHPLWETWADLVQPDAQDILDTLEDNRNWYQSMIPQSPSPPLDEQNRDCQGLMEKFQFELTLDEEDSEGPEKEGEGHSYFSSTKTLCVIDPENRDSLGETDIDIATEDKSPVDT

| SMILES | activation (PDE inhibition) |
| --- | --- |
| COc1ccccc1CN1CCC2(CC1)CCN(C(C)=O)CC2 | -5.67% |
| N#Cc1ccc(CN2CCCC3(CCN(C(=O)c4cccc(F)c4)CC3)C2)cc1 | 0.577% |
| O=C(c1ccco1)N1CCC2(CC1)CN(C(c1ccccc1)c1ccccc1)C2 | 1.57% |
| CS(=O)(=O)N1CCC2(CC1)CN(Cc1cc(C(F)(F)F)cc(C(F)(F)F)c1)C2 | 19.1% |
| CC(C)NC(=O)N1CCCC2(CCN(C(=O)c3cc(C(F)(F)F)cc(C(F)(F)F)c3)CC2)C1 | -1.23% |
| N#Cc1cccc(NC(=O)N2CCC3(CC2)CCN(C(=O)c2csnn2)CC3)c1 | 13.6% |
| O=C(Oc1ccccc1)N1CCC[C@@]2(CCN(c3ncccn3)C2)C1 | 13.9% |
| COCC(=O)N1CCC[C@@]2(CCN(Cc3ccccc3OC)C2)C1 | -6.98% |
| CC(C)NC(=O)N1CC[C@@]2(CCCN(C(=O)c3cc(C(F)(F)F)cc(C(F)(F)F)c3)C2)C1 | -7.52% |
| O=C(Nc1cccc(F)c1)N1CC[C@@]2(CCCNC2)C1 | 9.49% |
| COCC(=O)N1CCC2(CCCN(C(=O)Nc3ccc(OC)cc3)C2)CC1 | -0.489% |
| O=C(c1ccco1)N1CCC[C@@]2(CCN(Cc3ccccc3)C2)C1 | 2.22% |
| CC(=O)N1CCC2(CCCN(C(c3ccccc3)c3ccccc3)C2)CC1 | 2.69% |
| COc1cccc(-c2ccc3ncnc(NC4CCNCC4)c3c2)c1 | -1.32% |
| COc1ccccc1CN1CCCC2(CCN(S(C)(=O)=O)CC2)C1 | 8.72% |
| O=C(c1csnn1)N1CCC[C@@]2(CCN(Cc3nccs3)C2)C1 | 8.49% |
| O=C(c1csnn1)N1CCC2(CC1)CCN(c1ccccc1)CC2 | -2.4% |
| CC(C)CN1CC[C@@]2(CCCN(C(=O)c3cnccn3)C2)C1 | 0.171% |
| CN(C)c1ncc2ncc(=O)n(Cc3ccc(F)cc3)c2n1 | 19.4% |
| O=C(c1ccco1)N1CCC[C@@]2(CCN(c3ccccc3)C2)C1 | 25.3% |
| CC(C)CN1CC[C@@]2(CCCN(S(=O)(=O)c3ccccc3)C2)C1 | 14.4% |

molecular target: Cytochrome P450 3A4 (Homo sapiens) (UniProt P08684); experiment: qHTS Assay for Activators of Cytochrome P450 3A4 (AID 885); conditions: recombinant CYP3A4, Luciferin-PPXE luminescence, 60 min; series mostly up to 57.1 µM; activity change, positive = activation: at the top concentration; further: nearly all actives have a fitted effect of over 65% in size; further: potency means the concentration at half of the fitted maximal effect
Procedure, shortened: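 Using 20nM recombinant human CYP3A4 in potassium phosphate (200mM), substrate Luciferin-PPXE at 25uM, luminescent luciferin detection followed a 60-min RT NADPH reaction; data scaled to 57 uM ketoconazole.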

Sequence of Cytochrome P450 3A4 (Homo sapiens) (P08684 whole entry, looked up): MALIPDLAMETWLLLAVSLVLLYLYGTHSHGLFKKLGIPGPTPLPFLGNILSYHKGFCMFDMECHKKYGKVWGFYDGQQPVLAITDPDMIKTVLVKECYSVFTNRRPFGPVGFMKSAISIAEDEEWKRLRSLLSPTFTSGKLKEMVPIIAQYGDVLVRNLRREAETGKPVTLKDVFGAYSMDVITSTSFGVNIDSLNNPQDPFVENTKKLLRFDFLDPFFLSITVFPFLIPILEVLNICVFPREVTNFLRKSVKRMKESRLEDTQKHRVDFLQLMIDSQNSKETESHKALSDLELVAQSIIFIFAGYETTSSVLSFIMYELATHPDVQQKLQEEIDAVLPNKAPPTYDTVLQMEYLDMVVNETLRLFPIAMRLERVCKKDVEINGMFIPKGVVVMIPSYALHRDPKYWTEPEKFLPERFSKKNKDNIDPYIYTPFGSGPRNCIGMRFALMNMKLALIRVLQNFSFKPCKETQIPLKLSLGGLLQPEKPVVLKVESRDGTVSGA

| SMILES | activity change, positive = activation | Potency |
| --- | --- | --- |
| COC(=O)N1CCC2(CCCN(Cc3ccccc3OC)C2)CC1 | -36% |  |
| Cc1noc(C)c1C(=O)N1CCC[C@@]2(CCN(Cc3ccccc3)C2)C1 | -62% |  |
| O=S(=O)(c1ccccc1)N1CCC2(CCCN(c3ncccn3)C2)CC1 | -64.3% |  |
| COc1ccc(NC(=O)N2CCCC3(CCNCC3)C2)cc1 | -68.2% |  |
| COc1ccccc1CN1CC[C@@]2(CCCN(C(=O)c3cccn3C)C2)C1 | -83.6% |  |
| Cn1cccc1C(=O)N1CCC[C@@]2(CCN(Cc3cc(C(F)(F)F)cc(C(F)(F)F)c3)C2)C1 | -88.7% |  |
| COc1ccccc1CN1CC[C@@]2(CCCN(S(C)(=O)=O)C2)C1 | -56.6% |  |
| COc1ccc(NC(=O)N2CC[C@@]3(CCCN(C(=O)c4cnccn4)C3)C2)cc1 | -31.6% |  |
| CC(C)CN1CC[C@@]2(CCCN(C(=O)c3csnn3)C2)C1 | -61.8% |  |
| O=C(c1cnccn1)N1CCC2(CCCN(c3ccccc3)C2)CC1 | -78.2% |  |
| COCC(=O)N1CCC[C@@]2(CCN(C(=O)Nc3cccc(F)c3)C2)C1 | -36.6% |  |
| CC(C)NC(=O)N1CCCC2(CCN(C(=O)c3cccc(F)c3)CC2)C1 | -38.9% |  |
| N#Cc1ccc(CN2CCCC3(CCN(C(=O)c4cccc(F)c4)CC3)C2)cc1 | -56.4% |  |
| O=C(c1ccco1)N1CCC2(CC1)CN(C(c1ccccc1)c1ccccc1)C2 |  | 10 µM (active) |
| CC(C)NC(=O)N1CCCC2(CCN(C(=O)c3cc(C(F)(F)F)cc(C(F)(F)F)c3)CC2)C1 | -86.8% |  |
| N#Cc1cccc(NC(=O)N2CCC3(CC2)CCN(C(=O)c2csnn2)CC3)c1 | -38.1% |  |
| O=C(Oc1ccccc1)N1CCC[C@@]2(CCN(c3ncccn3)C2)C1 | -51.2% |  |
| CC(C)NC(=O)N1CC[C@@]2(CCCN(C(=O)c3cc(C(F)(F)F)cc(C(F)(F)F)c3)C2)C1 | -60.9% |  |
| O=C(Nc1cccc(F)c1)N1CC[C@@]2(CCCNC2)C1 | -67.8% |  |
| COCC(=O)N1CCC2(CCCN(C(=O)Nc3ccc(OC)cc3)C2)CC1 | -31% |  |
| O=C(c1ccco1)N1CCC[C@@]2(CCN(Cc3ccccc3)C2)C1 | -45.9% |  |
| CC(=O)N1CCC2(CCCN(C(c3ccccc3)c3ccccc3)C2)CC1 | -51.3% |  |
| COc1cccc(-c2ccc3ncnc(NC4CCNCC4)c3c2)c1 | -32.4% |  |
| O=C(c1csnn1)N1CCC[C@@]2(CCN(Cc3nccs3)C2)C1 | -68.9% |  |
| CC(C)CN1CC[C@@]2(CCCN(C(=O)c3cnccn3)C2)C1 | -50.8% |  |
| CN(C)c1ncc2ncc(=O)n(Cc3ccc(F)cc3)c2n1 | -31.9% |  |
| O=C(c1ccco1)N1CCC[C@@]2(CCN(c3ccccc3)C2)C1 | -67.7% |  |
| CC(C)CN1CC[C@@]2(CCCN(S(=O)(=O)c3ccccc3)C2)C1 | -55.3% |  |

molecular target: Cytochrome P450 2D6 (Homo sapiens) (UniProt P10635); experiment: qHTS Assay for Inhibitors and Substrates of Cytochrome P450 2D6 (AID 891); conditions: recombinant CYP2D6, luciferin-ME EGE luminescence; series mostly up to 57.1 µM; activity change, negative = inhibition: at the top concentration; further: nearly all actives have a fitted effect of over 60% in size; further: potency means the concentration at half of the fitted maximal effect;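 on activity change, negative = inhibition: luciferin methyl ether substrate demethylated by CYP2D6 with NADPH regeneration; on the % scale 0 is the no-effect control and ±100 the full control effect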
Procedure, shortened: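 Luminescent read-out of luciferin formed by 5 nM human CYP2D6 demethylating 30 uM Luciferin-ME EGE (Km level) over 60 min at room temperature after NADPH regeneration addition. Data normalized to full inhibition by 1.43 uM quinidine.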

Sequence of Cytochrome P450 2D6 (Homo sapiens) (P10635 whole entry, looked up): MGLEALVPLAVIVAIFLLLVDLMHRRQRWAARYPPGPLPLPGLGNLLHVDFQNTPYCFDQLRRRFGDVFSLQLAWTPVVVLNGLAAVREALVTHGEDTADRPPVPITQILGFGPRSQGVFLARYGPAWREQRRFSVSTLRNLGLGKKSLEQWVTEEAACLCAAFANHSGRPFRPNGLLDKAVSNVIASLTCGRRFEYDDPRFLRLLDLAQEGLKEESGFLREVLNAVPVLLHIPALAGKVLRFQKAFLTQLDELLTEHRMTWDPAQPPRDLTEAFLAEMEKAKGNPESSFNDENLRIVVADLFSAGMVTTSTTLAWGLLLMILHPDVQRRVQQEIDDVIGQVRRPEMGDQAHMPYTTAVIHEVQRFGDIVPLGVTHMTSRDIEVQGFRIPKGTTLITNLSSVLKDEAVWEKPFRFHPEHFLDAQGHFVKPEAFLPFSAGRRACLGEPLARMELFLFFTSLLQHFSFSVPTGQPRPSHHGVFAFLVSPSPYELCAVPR

| SMILES | Potency | activity change, negative = inhibition |
| --- | --- | --- |
| COC(=O)N1CCC2(CCCN(Cc3ccccc3OC)C2)CC1 | 3.16 µM (active) |  |
| Cc1noc(C)c1C(=O)N1CCC[C@@]2(CCN(Cc3ccccc3)C2)C1 | 7.94 µM (active) |  |
| COc1ccccc1CN1CC[C@@]2(CCCN(C(=O)c3cccn3C)C2)C1 | 0.316 µM (active) |  |
| Cn1cccc1C(=O)N1CCC[C@@]2(CCN(Cc3cc(C(F)(F)F)cc(C(F)(F)F)c3)C2)C1 | 3.98 µM (active) |  |
| COc1ccccc1CN1CC[C@@]2(CCCN(C(C)=O)C2)C1 | 3.16 µM (active) |  |
| COc1ccccc1CN1CC[C@@]2(CCCN(S(C)(=O)=O)C2)C1 | 0.316 µM (active) |  |
| COc1ccc(NC(=O)N2CC[C@@]3(CCCN(C(=O)c4cnccn4)C3)C2)cc1 |  | 25.3% |
| CC(C)CN1CC[C@@]2(CCCN(C(=O)c3csnn3)C2)C1 | 0.501 µM (active) |  |
| CC(=O)N1CCC2(CC1)CCN(C(=O)Nc1cccc(F)c1)CC2 | 3.16 µM (active) |  |
| O=C(c1ccncc1)N1CCC2(CC1)CCN(C(c1ccccc1)c1ccccc1)CC2 | 3.16 µM (active) |  |
| CC(C)NC(=O)N1CCCC2(CCN(C(=O)c3cccc(F)c3)CC2)C1 |  | 23% |
| COc1ccccc1CN1CCC2(CC1)CCN(C(C)=O)CC2 | 5.01 µM (active) |  |
| O=C(c1ccco1)N1CCC2(CC1)CN(C(c1ccccc1)c1ccccc1)C2 | 1.26 µM (active) |  |
| CS(=O)(=O)N1CCC2(CC1)CN(Cc1cc(C(F)(F)F)cc(C(F)(F)F)c1)C2 | 0.398 µM (active) |  |
| COCC(=O)N1CCC[C@@]2(CCN(Cc3ccccc3OC)C2)C1 | 6.31 µM (active) |  |
| O=C(c1ccco1)N1CCC[C@@]2(CCN(Cc3ccccc3)C2)C1 | 2 µM (active) |  |
| CC(=O)N1CCC2(CCCN(C(c3ccccc3)c3ccccc3)C2)CC1 | 7.94 µM (active) |  |
| COc1ccccc1CN1CCCC2(CCN(S(C)(=O)=O)CC2)C1 | 0.0631 µM (active) |  |
| O=C(c1csnn1)N1CCC[C@@]2(CCN(Cc3nccs3)C2)C1 | 5.01 µM (active) |  |
| CC(C)CN1CC[C@@]2(CCCN(S(=O)(=O)c3ccccc3)C2)C1 | 0.501 µM (active) |  |
